Measured values taken from PubChem BioAssay AID1347418 (Sanford-Burnham Center for Chemical Genomics, 2020).
Out of some 1,300 compounds screened, about 750 (58%) were called active. The list shows a part of the results. Values without a mark were called inactive.

Biological target: Sulfhydryl oxidase 1 (Homo sapiens) (UniProt O00391)
Test: inhibition of human sulfhydryl oxidase QSOX1 – biochemical, ROS-Glo H2O2 luminescence, HTS, primary screen (AID 1347418)
Conditions: recombinant QSOX1, ROS-Glo H2O2 luminescence; at 12.5 µM; active compounds read high; active = any value above zero

Sulfhydryl oxidase 1 (Homo sapiens), sequence (O00391 whole entry, looked up): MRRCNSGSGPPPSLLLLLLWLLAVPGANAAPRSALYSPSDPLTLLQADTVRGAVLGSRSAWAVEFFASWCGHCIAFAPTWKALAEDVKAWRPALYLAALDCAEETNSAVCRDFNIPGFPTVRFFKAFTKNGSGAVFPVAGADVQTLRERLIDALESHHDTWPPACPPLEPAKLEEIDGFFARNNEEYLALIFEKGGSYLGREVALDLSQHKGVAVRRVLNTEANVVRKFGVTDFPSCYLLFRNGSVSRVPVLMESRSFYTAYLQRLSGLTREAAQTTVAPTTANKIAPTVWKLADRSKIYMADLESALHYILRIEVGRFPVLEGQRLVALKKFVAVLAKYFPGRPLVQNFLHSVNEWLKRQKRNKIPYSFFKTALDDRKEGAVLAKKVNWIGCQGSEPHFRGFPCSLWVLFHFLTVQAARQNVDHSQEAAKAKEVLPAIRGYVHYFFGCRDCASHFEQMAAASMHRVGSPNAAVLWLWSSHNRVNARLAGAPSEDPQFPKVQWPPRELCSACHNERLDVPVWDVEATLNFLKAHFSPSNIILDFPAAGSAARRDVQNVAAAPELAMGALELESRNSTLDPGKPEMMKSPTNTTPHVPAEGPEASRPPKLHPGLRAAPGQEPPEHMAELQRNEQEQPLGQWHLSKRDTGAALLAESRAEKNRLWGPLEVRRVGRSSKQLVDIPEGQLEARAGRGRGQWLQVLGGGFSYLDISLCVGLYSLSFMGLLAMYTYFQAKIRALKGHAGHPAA

For O=[N+]([O-])c1cccc2c(Br)[nH]nc12, which inhibition is on record?
The inhibition was 5.3% (active).

Which inhibition does the source give for CC(COc1ccccc1)N(CCCl)Cc1ccccc1 (stereo unspecified) here?
The inhibition was 9.5% (active).

With CCCNC(=O)NS(=O)(=O)c1ccc(Cl)cc1 as the compound, how does the inhibition read?
The inhibition was 0.2% (active).

With Cn1ccc2cc3c(cc21)CCN3C(=O)Nc1cccnc1 as the compound, how does the inhibition read?
The inhibition was -2.2%.

How did the inhibition turn out when Cc1nc2ccccn2c(=O)c1CCN1CCC(C(=O)c2ccc(F)cc2)CC1 was run?
Its inhibition is -1.4%.

Which inhibition does the source give for CCCCCC(O)c1cccc(OCc2ccc3ccccc3n2)c1 (stereo unspecified) here?
The inhibition was 2.8% (active).

With CCOC(=O)C(C)(C)Oc1ccc(Cl)cc1 as the compound, how does the inhibition read?
The inhibition was -1.7%.

How did the inhibition turn out when O=c1cc(N2CCOCC2)oc2c(-c3ccccc3)cccc12 was run?
The inhibition was -2.2%.

With O=C1OC(=O)C2C3CCC(O3)C12 (stereo unspecified) as the compound, how does the inhibition read?
The inhibition was -1.3%.

How did the inhibition turn out when CN(C)CC/C=C1\c2ccccc2COc2ccccc21 was run?
The inhibition was -3.1%.

Which inhibition does the source give for C1CCC(N=C(NC23CC4CC(CC(C4)C2)C3)N2CCOCC2)CC1 here?
The inhibition was -2.2%.

With Cc1ccc(N(CC2=NCCN2)c2cccc(O)c2)cc1 as the compound, how does the inhibition read?
The inhibition was 34.7% (active).

For NCCS(=O)(=O)O, which inhibition is on record?
The inhibition was -4.9%.

How did the inhibition turn out when NC(N)=NC(N)=Nc1cccc(Cl)c1 was run?
The inhibition was 9.6% (active).

CC1CCN=C(N)S1 (stereo unspecified) was tested. Which inhibition did it give?
Its inhibition is -1.8%.

How did the inhibition turn out when CCCOc1ccccc1-c1nc2n[nH]nc2c(=O)[nH]1 was run?
Its inhibition is -3%.

For CN(C)CCCN1c2ccccc2Sc2ccc(Cl)cc21, which inhibition is on record?
The inhibition was 39.2% (active).

How did the inhibition turn out when CNc1cc(NS(=O)(=O)c2ccc(N)cc2)nc(NC)n1 was run?
The inhibition was 3.7% (active).

Which inhibition does the source give for Fc1ccc(CN(C2=NCCN2)c2c(Cl)cccc2Cl)cc1 here?
Its inhibition is 1.1% (active).

How did the inhibition turn out when O=C1Nc2ccc(I)cc2/C1=C/c1cc(Br)c(O)c(Br)c1 was run?
The inhibition was 1.3% (active).

For NC(N)=NC(=O)c1nc(Cl)c(N2CCCCCC2)nc1N, which inhibition is on record?
Its inhibition is 1.7% (active).

How did the inhibition turn out when c1ccc2nc(C3=NCCN3)ccc2c1 was run?
Its inhibition is 0.1% (active).

C=CCN1CCc2cc(O)c(O)cc2C(c2ccccc2)C1 (stereo unspecified) was tested. Which inhibition did it give?
Its inhibition is 18% (active).

For N[C@@H](Cc1ccc(O)c(O)c1)C(=O)O, which inhibition is on record?
The inhibition was 9.8% (active).

How did the inhibition turn out when CC(=O)/C(C)=N/O was run?
The inhibition was -5.2%.

C[C@H](CS)C(=O)N1CCC[C@H]1C(=O)O was tested. Which inhibition did it give?
The inhibition was 0.1% (active).

O=C(O)c1cc(=O)c2ccccc2[nH]1 was tested. Which inhibition did it give?
Its inhibition is 5.6% (active).

With O=C(Nc1ccc([N+](=O)[O-])cc1Cl)c1cc(Cl)ccc1O as the compound, how does the inhibition read?
The inhibition was 8% (active).

Clc1ccc(N2CCN(Cc3cc4ccccn4n3)CC2)cc1 was tested. Which inhibition did it give?
Its inhibition is 21.7% (active).

How did the inhibition turn out when COc1ccc(CCN(C)CCc2ccc(OC)c(OC)c2)cc1OC was run?
The inhibition was -0.5%.

How did the inhibition turn out when CNCC(O)c1ccc(O)c(O)c1 (stereo unspecified) was run?
Its inhibition is 2.8% (active).

Which inhibition does the source give for COc1cc(OC)c(/C=C2/C(=O)Nc3ccccc32)c(OC)c1 here?
Its inhibition is -8.1%.

How did the inhibition turn out when C=C[C@H]1CN2CC[C@@H]1C[C@@H]2[C@H](O)c1ccnc2ccc(OC)cc12 was run?
Its inhibition is -1.1%.

With NCCc1ccc(O)c(O)c1 as the compound, how does the inhibition read?
The inhibition was 8.1% (active).

For NC(=NCc1ccccc1)NC(=O)c1nc(Cl)c(N)nc1N, which inhibition is on record?
Its inhibition is 4.4% (active).

How did the inhibition turn out when CN(C)CCOC(C)(c1ccccc1)c1ccccn1 (stereo unspecified) was run?
Its inhibition is -2.5%.

CCN(CC)CCNC(=O)c1ccc(NS(C)(=O)=O)cc1 was tested. Which inhibition did it give?
The inhibition was -0.3%.

How did the inhibition turn out when NC12CC3CC(CC(C3)C1)C2 was run?
The inhibition was -0.1%.

C[C@]12CC[C@@H]3c4ccc(O)cc4CC[C@H]3[C@@H]1CCC2=O was tested. Which inhibition did it give?
The inhibition was -1.6%.

CN(C)CCCN1c2ccccc2CCc2ccccc21 was tested. Which inhibition did it give?
The inhibition was 11.1% (active).

Nc1nc2ccc(Cl)cc2c2nc(-c3ccco3)nn12 was tested. Which inhibition did it give?
The inhibition was -0.2%.

With CCCCCCC/C=C\CCCCCCCCC(=O)O as the compound, how does the inhibition read?
The inhibition was -3.4%.

CC(C)NC[C@H](O)COc1cccc2ccccc12 was tested. Which inhibition did it give?
The inhibition was -2.1%.

Which inhibition does the source give for O=C(Nc1ccccc1)c1cc([N+](=O)[O-])ccc1Cl here?
Its inhibition is 1.2% (active).

How did the inhibition turn out when Nc1ccc(CCNc2ncnc3c2ncn3C2OC(CO)C(O)C2O)cc1 (stereo unspecified) was run?
The inhibition was 4% (active).

For Cn1c(=O)c2[nH]c(C3CCCC3)nc2n(C)c1=O, which inhibition is on record?
Its inhibition is 3.9% (active).

How did the inhibition turn out when O=c1[nH]c(=O)n([C@H]2C[C@H](O)[C@@H](CO)O2)cc1/C=C/Br was run?
The inhibition was -4%.

For O=C1NC(=O)C(c2ccccc2[N+](=O)[O-])=C1Nc1ccc(O)c(Cl)c1, which inhibition is on record?
Its inhibition is 35.4% (active).

How did the inhibition turn out when CCOC(=O)C1=C[C@]2(CC)CCCN3CCc4c(n1c1ccccc41)[C@@H]32 was run?
Its inhibition is 0.9% (active).

Which inhibition does the source give for OCCN1CCN(CCCN2c3ccccc3Sc3ccc(Cl)cc32)CC1 here?
Its inhibition is 45.4% (active).

How did the inhibition turn out when c1cnc2c(c1)ccc1cccnc12 was run?
Its inhibition is -2.1%.

With CC(N)=NCCCC[C@@H](N)C(=O)O as the compound, how does the inhibition read?
Its inhibition is -0.6%.

Which inhibition does the source give for Cc1ccc([N+](=O)[O-])cc1S(=O)(=O)N(C)C here?
Its inhibition is 9.9% (active).

For OC[C@H]1O[C@@H](n2cnc3cncnc32)[C@H](O)[C@@H]1O, which inhibition is on record?
The inhibition was 4.9% (active).

With COc1ccc2c(c1)c(CC(=O)O)c(C)n2C(=O)c1ccccc1 as the compound, how does the inhibition read?
The inhibition was -3.5%.

For CCCCCCCCCCCCCCC[C@H](O)[C@H](N)CO, which inhibition is on record?
The inhibition was 7.8% (active).
